Data reported in PubChem BioAssay (NCATS).
“And” between values parts separate entries of the source, which are not always exact repeats. Equal values may be shown once. Inconclusive results are not listed. Some structures have more than one record in an assay (separate samples or runs), and their calls can disagree. The source made the active and inactive calls. Unless noted, calls follow the shape of the dose curve; as a rule, active = well fitted curve in either direction with a large enough effect (not every such curve was filed as active); inconclusive = small, poorly fitted or top-dose-only effect, or another doubt; inactive = flat fitted curve, though single readings scatter.

Experiments:
[1] = AP1 Signaling Pathway (AID 357); details: ME-180 AP-1-bla reporter, EGF-induced, beta-lactamase ratio, 5 h; at 38 µM (top of the series) unless noted; also: % is scaled to controls: 0 for no effect and ±100 for the full control effect
Summary of the method: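 ME-180 cells with beta-lactamase reporter under AP-1 response element, stimulated with EC50 EGF; compounds tested in titration series, 5 h at 37 °C. CCF4 substrate added 2.5 h at room temperature; 460/530 nm emission ratio gave %activity and AC50.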

[2] = NFAT Signaling Pathway (AID 444); details: Jurkat NFAT-bla M1, carbachol, beta-lactamase ratio, 5 h; at 38 µM (top of the series) unless noted;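 also: carbachol stimulus at about its EC50 of 1 µM final; % is scaled to controls: 0 for no effect and ±100 for the full control effect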
Summary of the method: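 Jurkat cells carrying an NFAT-driven β-lactamase reporter and co-transfected muscarinic M1 receptor were treated with compound plus carbachol (1 uM final, an EC50 level) for 5 h at 37 °C. CCF4 loading followed for 1 h at RT; 460/530 nm ratio gave %activity.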

[3] = Stat Signaling Pathway (AID 446); details: ME-180 (cervical carcinoma) SIE beta-lactamase reporter, IL-6 stimulated, 5 h; at 38 µM (top of the series) unless noted;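 also: ME-180 cervical cancer cells given 40 pM IL-6 alongside compound; SIE-controlled beta-lactamase reporter measured as 460/530 nm FRET emission ratio; % is scaled to controls: 0 for no effect and ±100 for the full control effect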
Summary of the method: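 Emission at 460 and 530 nm (excitation 405 nm) reports SIE-controlled beta-lactamase in ME-180 cells. Cells received compound with 40 pM IL-6 for 5 hrs at 37 C; data scaled between 300 pM IL-6 and 125 nM JAK-inhibitor controls.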

[4] = target: Glucocorticoid receptor (Homo sapiens) (UniProt P04150); experiment: GR-GFP Redistribution (AID 450;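 active = compounds whose dose series gives a full or clear partial fitted curve of increased nuclear translocation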; also: potency is read from the fitted curve at half-maximal effect); details: U2OS GR-GFP nuclear translocation, laser cytometry, 2 h
Chain of Glucocorticoid receptor (Homo sapiens) (P04150 whole entry, looked up, the tested form may be a part): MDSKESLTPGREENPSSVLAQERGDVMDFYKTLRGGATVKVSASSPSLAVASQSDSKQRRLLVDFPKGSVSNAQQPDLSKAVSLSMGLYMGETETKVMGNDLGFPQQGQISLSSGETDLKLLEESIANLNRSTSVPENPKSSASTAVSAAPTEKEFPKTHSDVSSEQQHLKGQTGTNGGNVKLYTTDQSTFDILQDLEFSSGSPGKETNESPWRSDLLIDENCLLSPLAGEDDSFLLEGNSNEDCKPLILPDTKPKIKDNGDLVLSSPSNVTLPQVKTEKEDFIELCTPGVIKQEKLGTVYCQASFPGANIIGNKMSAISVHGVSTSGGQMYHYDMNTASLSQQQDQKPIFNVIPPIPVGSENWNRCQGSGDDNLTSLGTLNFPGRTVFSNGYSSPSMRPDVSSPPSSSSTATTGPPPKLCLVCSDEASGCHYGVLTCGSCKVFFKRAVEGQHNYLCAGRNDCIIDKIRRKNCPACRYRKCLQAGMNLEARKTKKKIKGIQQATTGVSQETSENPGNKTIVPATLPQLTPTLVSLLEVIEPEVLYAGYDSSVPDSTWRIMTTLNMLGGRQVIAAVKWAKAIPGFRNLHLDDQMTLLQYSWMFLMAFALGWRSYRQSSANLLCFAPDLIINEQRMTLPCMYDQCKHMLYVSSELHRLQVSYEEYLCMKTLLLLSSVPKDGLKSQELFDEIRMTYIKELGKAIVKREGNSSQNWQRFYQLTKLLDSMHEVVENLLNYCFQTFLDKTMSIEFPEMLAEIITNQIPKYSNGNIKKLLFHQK

[5] = target: Glucocorticoid receptor (Homo sapiens) (UniProt P04150); experiment: GR-EFC Redistribution (AID 451; calls by dose curve; also: potency is read from the fitted curve at half-maximal effect); details: CHO-K1 GR-EFC translocation, beta-gal luminescence, 2 h
Summary of the method: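 CHO-K1 cells stably expressing nuclear-localized β-gal enzyme acceptor and GR fused C-terminally to the enzyme donor fragment; ligand-driven nuclear translocation restores β-gal by complementation. Compounds titrated up to 46 uM final, 2 h at 37 °C; luminescence read.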

[6] = target: Mitogen-activated protein kinase 10 (Mus musculus) (UniProt Q61831); experiment: JNK3 AlphaScreen Assay (AID 530);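 also: kinase came from lysate of stimulated human HepG2 cells; signal reports phosphorylation of biotinylated GST-cJun 1-79 at Ser73 with 10 µM ATP; % is scaled to controls: 0 for no effect and ±100 for the full control effect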
Summary of the method: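 Phosphorylation of biotinylated GST-cJun(1-79) at Ser73 is measured by AlphaScreen proximity luminescence. Enzyme is JNK3 in HepG2 lysates activated with interleukin-1beta and tumor necrosis factor alpha; ATP is 10 uM final.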

[7] = target: Cytochrome P450 1A2 (Homo sapiens) (UniProt P05177); experiment: p450-cyp1a2 (AID 410; calls by dose curve; also: potency is read from the fitted curve at half-maximal effect;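 as to activity change, negative = inhibition: -100% = full effect of reference inhibitor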)
Chain of Cytochrome P450 1A2 (Homo sapiens) (P05177 whole entry, looked up): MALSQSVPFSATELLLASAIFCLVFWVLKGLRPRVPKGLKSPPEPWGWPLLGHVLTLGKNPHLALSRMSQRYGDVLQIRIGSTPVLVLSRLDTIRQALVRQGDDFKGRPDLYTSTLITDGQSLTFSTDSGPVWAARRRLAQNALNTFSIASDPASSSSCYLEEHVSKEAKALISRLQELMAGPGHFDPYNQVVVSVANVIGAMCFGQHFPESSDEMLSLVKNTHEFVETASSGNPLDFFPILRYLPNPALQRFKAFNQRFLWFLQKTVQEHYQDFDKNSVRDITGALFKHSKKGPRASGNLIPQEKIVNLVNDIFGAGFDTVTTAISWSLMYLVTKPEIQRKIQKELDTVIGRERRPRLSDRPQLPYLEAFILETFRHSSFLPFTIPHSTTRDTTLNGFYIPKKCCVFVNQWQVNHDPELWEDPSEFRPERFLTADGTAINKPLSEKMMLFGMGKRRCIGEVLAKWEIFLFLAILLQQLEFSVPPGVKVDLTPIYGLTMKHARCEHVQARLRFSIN
Summary of the method: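 O-Demethylation of luciferin 6' methyl ether by human CYP1A2 is monitored as luciferase luminescence. Substrate sits at Km (100uM); enzyme is 20nM. Values are scaled to 57 uM furafylline as maximal inhibition.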

COc1ccc2c(c1)c(CC(=O)O)c(C)n2C(=O)c1ccccc1
inactive: activity change, negative = inhibition [1] 1.55% | activity change, negative = inhibition [2] -0.217% | activity, negative = inhibition [3] -19% | Potency [4] > 46 µM | Potency [5] > 46 µM

CC(N)=O
inactive: activity change, negative = inhibition [1] 9.17% | activity change, negative = inhibition [2] -6.62% | activity, negative = inhibition [3] 13.9% | Potency [4] > 46 µM | Potency [5] > 46 µM | outcome [6]

C=CC[C@H](N)C(=O)O
inactive: activity change, negative = inhibition [1] 12.7% | activity change, negative = inhibition [2] 2.66% | activity, negative = inhibition [3] 7.83% | Potency [4] > 46 µM | Potency [5] > 46 µM | outcome [6]

CNC(=O)c1cc2c(cn1)[nH]c1ccccc12
inactive: activity change, negative = inhibition [1] 0.843% | activity change, negative = inhibition [2] -1.62% | activity, negative = inhibition [3] 31.1% | Potency [4] > 46 µM | Potency [5] > 46 µM

O=c1onc2cnc3ccccc3n12
inactive: activity change, negative = inhibition [1] -2.81% | Potency [4] > 46 µM | Potency [5] > 46 µM | outcome [6]
active: Potency [7] 12.6 µM and 2.51 µM

NC(N)=[N+]1CCc2ccccc2C1
inactive: activity change, negative = inhibition [1] -5.39% | activity change, negative = inhibition [2] 1.51% | activity, negative = inhibition [3] 19.1% | Potency [4] > 46 µM | Potency [5] > 46 µM

O=C(O)C1CCNCC1
inactive: activity change, negative = inhibition [1] -3.06% | activity change, negative = inhibition [2] 11.3% | activity, negative = inhibition [3] -8.76% | Potency [4] > 46 µM | Potency [5] > 46 µM | outcome [6]

Oc1ccc(Cn2cc[nH]c2=S)cc1
active: Potency [7] 6.31 µM
inactive: activity change, negative = inhibition [1] -3.65% | Potency [4] > 46 µM | Potency [5] > 46 µM | outcome [6]

O=C1Cc2c([nH]c3ccc(Br)cc23)-c2ccccc2N1
inactive: Potency [4] > 46 µM | Potency [5] > 46 µM | outcome [6]
active: activity change, negative = inhibition [1] -104% | Potency [7] 1.26 µM and 158 nM

CCCCCCCCCCCCCCSCC(=O)O
inactive: activity change, negative = inhibition [1] -3.84% | Potency [7] | Potency [4] > 46 µM | Potency [5] > 46 µM | outcome [6]

NCCCNCCCCNCCCN
inactive and 15.8 µM (active): Potency [7]
inactive: activity change, negative = inhibition [1] 11.4% | Potency [4] > 46 µM | Potency [5] > 46 µM

O=C(O)C1=CC(=C(c2ccc(O)c(C(=O)O)c2)c2ccc(O)c(C(=O)O)c2)C=CC1=O
inactive: activity change, negative = inhibition [1] -18.9% | Potency [4] > 46 µM | Potency [5] > 46 µM
active: Potency [7] 10 µM

N=C(N)c1ccccc1
inactive: activity change, negative = inhibition [1] 10.4% | Potency [7] | activity, negative = inhibition [3] 8.11% | outcome [6]

O=C(O)C1=CCCN(CCON=C(c2ccccc2)c2ccccc2)C1
inactive: activity change, negative = inhibition [1] 5.02% | activity change, negative = inhibition [2] -1.26% | activity, negative = inhibition [3] -1.1% | Potency [4] > 46 µM | Potency [5] > 46 µM | outcome [6]

NCCS(=O)O
inactive: activity change, negative = inhibition [1] 7.28% | activity change, negative = inhibition [2] 3.37% | activity, negative = inhibition [3] -6.03% | Potency [4] > 46 µM | Potency [5] > 46 µM | outcome [6]

O=C(O)/C=C/c1ccc(O)c(O)c1
inactive: activity change, negative = inhibition [1] 5.87% [at 17.2 µM] | activity change, negative = inhibition [2] -10.8% [at 17.2 µM] | activity, negative = inhibition [3] -8.31% [at 17.2 µM] | Potency [4] > 20.6 µM

CNc1cc(NS(=O)(=O)c2ccc(N)cc2)nc(NC)n1
inactive: activity change, negative = inhibition [1] 4.35% | activity change, negative = inhibition [2] 3.2% | activity, negative = inhibition [3] 13.2% | Potency [4] > 46 µM | Potency [5] > 46 µM

CCCCCCC/C=C\CCCCCCCCC(=O)O
inactive: activity change, negative = inhibition [1] 12.5% | activity, negative = inhibition [3] -1.08% | Potency [4] > 46 µM | Potency [5] > 46 µM | outcome [6]
active: Potency [7] 31.6 µM

COc1ccccc1N1CCN(CCCCN2C(=O)c3ccccc3C2=O)CC1
inactive: activity change, negative = inhibition [1] -12.6% | Potency [7] | Potency [4] > 46 µM | Potency [5] > 46 µM | outcome [6]

Nc1nc2ccc(Cl)cc2c2nc(-c3ccco3)nn12
inactive: activity change, negative = inhibition [1] -6.92% | activity change, negative = inhibition [2] 19.6% | activity, negative = inhibition [3] 3.22% | Potency [4] > 46 µM | Potency [5] > 46 µM | outcome [6]
